Where a name gives a salt, the structure may show the parent alone.

The subject of this test is Ruminococcus gnavus DSM 108212. Nature of the test: fold change of Tryptamine concentration vs plate DMSO controls (fold change (ratio)); higher = more amine produced, active = hit call of the paper (significant change in both replicates, either direction). The following applies: incubation time: 27 h, anaerobic, 37 °C. Summed up:
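Amine values are fold changes relative to DMSO-only wells on the same plate. They derive from 27 h, 37 °C anaerobic mGAM cultures of four gut bacterial strains in 80 µL wells, dosed at 20 µM final, or 50 µM final for sweeteners. Extraction of the whole culture, LC–triple-quadrupole MS in dynamic MRM mode, external calibration curves and within-batch drift correction were used, with 2 biological replicates averaged.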
Regarding `O=C(O)c1cc(-c2ccc(F)cc2F)ccc1O` [Diflunisal] (20 µM), the “fold change of Tryptamine concentration” value is 1.02 (inactive). On to `Fc1ccc([C@@H]2CCNC[C@H]2COc2ccc3c(c2)OCO3)cc1` [Paroxetine hydrochloride] (20 µM), for which the “fold change of Tryptamine concentration” value was 0.833 (inactive).

With `CCN(CC)CCOC(=O)C1(C2CCCCC2)CCCCC1` [Dicyclomine hydrochloride] (20 µM), the “fold change of Tryptamine concentration” value was 0.845 (inactive). For `CN1[C@@H]2CC[C@H]1C[C@@H](OC(=O)c1c[nH]c3ccccc13)C2` [Tropisetron hydrochloride] (20 µM), the “fold change of Tryptamine concentration” value was 1.02 (inactive). For `NC(=O)N1c2ccccc2CC(=O)c2ccccc21` [Oxcarbazepine] (20 µM), the “fold change of Tryptamine concentration” value was 1.02 (inactive).

Regarding `N=C(NCCCCCCNC(=N)NC(=N)Nc1ccc(Cl)cc1)NC(=N)Nc1ccc(Cl)cc1` [Chlorhexidine] (20 µM), the “fold change of Tryptamine concentration” value was 0.0867 (active).

Take `CC(=O)Nc1ccccc1` [Acetanilide] (20 µM): the “fold change of Tryptamine concentration” value is 1.02 (inactive). In the case of `Nc1nc(N)nc(-c2cc(Cl)ccc2Cl)n1` [Irsogladine maleate] (20 µM), the “fold change of Tryptamine concentration” value was 0.959 (inactive). As for `Cc1ccsc1C(=CCCN1CCC[C@@H](C(=O)O)C1)c1sccc1C` [Tiagabine hydrochloride] (20 µM), the “fold change of Tryptamine concentration” value is 0.971 (inactive). `CC(C)NCC(O)c1ccc(O)c(O)c1` (single isomer, unassigned; (-)) [(-) Isoproterenol hydrochloride] (20 µM): the “fold change of Tryptamine concentration” value was 0.857 (inactive).

As for `CN(C)CCN(Cc1ccccc1)c1ccccn1` [Tripelennamine hydrochloride] (20 µM), the “fold change of Tryptamine concentration” value is 1.02 (inactive).

Regarding `C[C@H](NCc1ccc(OCc2cccc(F)c2)cc1)C(N)=O` [Safinamide] (20 µM), the “fold change of Tryptamine concentration” value was 0.99 (inactive).

`Cc1cc(NS(=O)(=O)c2ccc(N)cc2)nc(C)n1` [Sulfisomidine] (20 µM): the “fold change of Tryptamine concentration” value is 1.04 (inactive).

For the compound `O=C(O)Cc1ccccc1Nc1c(Cl)cccc1Cl` [Diclofenac sodium] (20 µM), the “fold change of Tryptamine concentration” value was 0.988 (inactive). With `CN1CCCN=C1/C=C/c1cccs1` [Pyrantel tartrate] (20 µM), the “fold change of Tryptamine concentration” value is 1.08 (inactive). To `CN(C(=O)C(Cl)Cl)c1ccc(OC(=O)c2ccco2)cc1` [Diloxanide furoate] (20 µM) belongs 0.915 (inactive). As to `O=C(Oc1ccccc1)c1ccccc1O` [Phenyl salicylate] (20 µM), the “fold change of Tryptamine concentration” value was 1.08 (inactive). With `CCCCC(C)(O)C/C=C/[C@H]1[C@H](O)CC(=O)[C@@H]1CCCCCCC(=O)OC` (mixture of isomers) [Misoprostol] (20 µM) the figure was 0.987 (inactive). With `Cc1cc(C(C)(C)C)c(O)c(C)c1CC1=NCCN1` [Oxymetazoline hydrochloride] (20 µM) the figure was 1.01 (inactive). Take `CCN(CC)CCc1nc(-c2ccccc2)no1` [Oxolamine citrate salt] (20 µM): the “fold change of Tryptamine concentration” value was 1.03 (inactive).

For the compound `COc1ccc2c(c1)c(CC(=O)OCC(=O)O)c(C)n2C(=O)c1ccc(Cl)cc1` [Acemetacin] (20 µM), the “fold change of Tryptamine concentration” value was 0.964 (inactive).

For `Cn1cnc([N+](=O)[O-])c1Sc1ncnc2[nH]cnc12` [Azathioprine] (20 µM), the “fold change of Tryptamine concentration” value is 0.965 (inactive). For `CCOC(=O)c1ccc(N)cc1` [Benzocaine] (20 µM), the “fold change of Tryptamine concentration” value is 1.06 (inactive).

Regarding `COC1=C(OC)C(=O)C(CCCCCCCCCCO)=C(C)C1=O` [Idebenone] (20 µM), the “fold change of Tryptamine concentration” value is 1.06 (inactive). On to `CC(=O)NCCCS(=O)(=O)O` [Acamprosate calcium] (20 µM), for which the “fold change of Tryptamine concentration” value was 0.996 (inactive). Take `CC(C)NCC(O)COc1cccc2[nH]c3ccccc3c12` (centres undefined) [Carazolol] (20 µM): the “fold change of Tryptamine concentration” value is 1.07 (inactive). Turning to `CC(C(=O)O)c1ccc(N2Cc3ccccc3C2=O)cc1` (centres undefined) [Indoprofen] (20 µM), the “fold change of Tryptamine concentration” value is 1.09 (inactive).

As for `CC1(C)S[C@@H]2[C@H](NC(=O)[C@H](N)c3ccccc3)C(=O)N2[C@H]1C(=O)O` [Ampicillin trihydrate] (20 µM), the “fold change of Tryptamine concentration” value is 0.0662 (active). For `CCN1CCCC1CNC(=O)c1cc(S(=O)(=O)CC)c(N)cc1OC` (centres undefined) [Amisulpride] (20 µM), the “fold change of Tryptamine concentration” value is 1.04 (inactive). To `COC(=O)Nc1nc2cc(C(=O)c3ccc(F)cc3)ccc2[nH]1` [Flubendazol] (20 µM) belongs 0.934 (inactive). In the case of `CCOc1nc2cccc(C(=O)OCc3oc(=O)oc3C)c2n1Cc1ccc(-c2ccccc2-c2noc(=O)[nH]2)cc1` [Azilsartan medoxomil] (20 µM), the “fold change of Tryptamine concentration” value is 1.07 (inactive). In the case of `COc1cc(C(=O)N2CCOCC2)cc(OC)c1OC` [Trimetozine] (20 µM), the “fold change of Tryptamine concentration” value was 1.04 (inactive). To `CC(C)NC[C@@H](O)COc1ccc(CC(N)=O)cc1` [(R,+) Atenolol] (20 µM) belongs 1.06 (inactive). `O=C(O)Cc1sc(-c2ccccc2)nc1-c1ccc(Cl)cc1` [Fentiazac] (20 µM): the “fold change of Tryptamine concentration” value was 0.966 (inactive).

In the case of `Nc1nc(CC(=O)Nc2ccc(CCNC[C@H](O)c3ccccc3)cc2)cs1` [Mirabegron] (20 µM), the “fold change of Tryptamine concentration” value was 0.999 (inactive). Consider `NS(=O)(=O)c1cc2c(cc1Cl)NC(CC1CCCC1)NS2(=O)=O` (centres undefined) [Cyclopenthiazide] (20 µM), for which the “fold change of Tryptamine concentration” value is 1.04 (inactive). With `Cc1cc(/C=C/c2ccc3cc(N(C)C)ccc3[n+]2C)c(C)n1-c1ccccc1` [Pyrvinium pamoate] (20 µM), the “fold change of Tryptamine concentration” value is 0.975 (inactive). Consider `CN1CCC(=C2c3ccccc3C=Cc3ccccc32)CC1` [Cyproheptadine hydrochloride] (20 µM), for which the “fold change of Tryptamine concentration” value is 0.98 (inactive). Regarding `Cc1ccccc1OCC(O)CO` (centres undefined) [Mephenesin] (20 µM), the “fold change of Tryptamine concentration” value is 1.04 (inactive).

(Values after the supplement of paper PMC12494721.)
